Inconclusive results are not listed. A call without a number means that no potency is given here. A number with no mark means an inactive call. The source made the active and inactive calls. Unless noted, calls follow the shape of the dose curve; as a rule, active = well fitted curve in the direction sought with a large enough effect in the repeat runs; inconclusive = weak or mixed curves; inactive = no such curve, though single readings can be large; an effect the other way counts as inactive or inconclusive.
Key:
[1] = qHTS assay to identify small molecule agonists of the vitamin D receptor (VDR) signaling pathway - cell viability counter screen (AID 743224); also: nearly all actives have a fitted effect of over 50% in size; also: potency is read from the fitted curve at half-maximal effect; as to activity change, negative = cytotoxicity: series mostly up to about 63 µM
Method in brief: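 VDR-bla cells, 4 h after plating, exposed to compounds for 16 h at 37C; viability then read in the same wells as CellTiter-Glo luminescence after 30 min at room temperature, following the bla FRET read.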

[2] = qHTS assay to identify small molecule agonists of the NFkB signaling pathway (AID 1159509; active = well fitted curve in the direction sought with a large enough effect in the signal ratio in the repeat runs, not every such curve was filed as active; the % refers to the signal ratio; also: series mostly up to about 61 µM)
Method in brief: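 ME-180 NFkB-bla, 2,000 cells/well, overnight plating; cpd pinned in DMSO, 5 h 37 C; B/G FRET substrate 1.5 h RT; ex 405, em 460/530 nm.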

[3] = qHTS assay to identify small molecule agonists of the NFkB signaling pathway - cell viability counter screen (AID 1159515; calls by dose curve; also: nearly all actives have a fitted effect of over 55% in size; also: potency is read from the fitted curve at half-maximal effect; as to activity, negative = cytotoxic: series mostly up to about 61 µM)
Method in brief: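 NFkB-bla ME-180 cells, 2,000/well, plated overnight at 37 C; compound added for 5 hr at 37 C. Viability read in the same wells as the bla reporter, by CellTiter-Glo luminescence after 30 min at room temperature.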

[4] = qHTS assay to identify small molecule agonists of the endoplasmic reticulum stress response signaling pathway - cell viability counter screen (AID 1159517; calls by dose curve; also: nearly all actives have a fitted effect of over 50% in size; also: potency is read from the fitted curve at half-maximal effect;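 as to activity change, negative = cytotoxicity: HeLa cells carrying an ER stress response element beta-lactamase reporter; series mostly up to about 61 µM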)
Method in brief: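 HeLa cells carrying an ESRE-driven beta-lactamase reporter receive compound for 5 hr at 37 C. Cell viability is then gauged with CellTiter-Glo by luminescence, 30 min at room temperature.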

[5] = biological target: Nuclear receptor ROR-gamma (Homo sapiens) (UniProt P51449); assay: qHTS assay to identify small molecule antagonists of the retinoid-related orphan receptor gamma (ROR-gamma) signaling pathway (AID 1159521; also: nearly all actives have a fitted effect of over 50% in size; also: potency is read from the fitted curve at half-maximal effect;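 as to activity change, negative = inhibition: CHO cells with doxycycline inducible ROR-gamma driving an RORE luciferase reporter; top concentration of the series differs between compounds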)
Method in brief: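 CHO Tet-on RORγ, RORE-luc reporter. Cpd 2 h pre-incubation, then dox hyclate 1 uM final, 16 h, 37 C/5% CO2. ONE-Glo luminescence; decrease = antagonist.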

[6] = qHTS assay to identify small molecule agonists of the AP-1 signaling pathway - cell viability counter screen (AID 1159525; calls by dose curve; also: nearly all actives have a fitted effect of over 55% in size)
Method in brief: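 Luminescent ATP readout (Cell Titer Glo, 30 min RT), normalised to DMSO and tetra n-octyl ammonium bromide controls. Cells were ME-180 AP-1-bla in 0.5% dialyzed FBS Opti-MEM, with a 5 h, 37 °C compound exposure.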

[7] = qHTS assay to identify small molecule agonists of the AP-1 signaling pathway (AID 1159526; calls by dose curve)
[8] = qHTS assay to identify small molecule agonists of the RXR signaling pathway - cell viability counter screen (AID 1159529); also: nearly all actives have a fitted effect of over 50% in size; also: potency is read from the fitted curve at half-maximal effect; as to activity change, negative = cytotoxicity: series mostly up to about 77 µM
Method in brief: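 HEK 293T RXRa-bla cells, 2% CS-FBS; 5 h settle; cpd 16 h 37 C, 5% CO2; CellTiter-Glo 30 min RT, luminescence. Tetraoctyl ammonium bromide as positive control.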

[9] = qHTS assay to identify small molecule antagonists of the retinoid acid receptor (RAR) signaling pathway - cell viability counter screen (AID 1159551); also: nearly all actives have a fitted effect of over 35% in size; also: potency is read from the fitted curve at half-maximal effect
Method in brief: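 C3RL4 RARE-luciferase cells, 1,000/well, incubated overnight, then dosed with compound plus 1 uM retinol (final). After 6 hr at 37 C, viability read by CellTiter-Glo ATP luminescence following 30 min at room temperature.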

[10] = qHTS assay to identify small molecule antagonists of the retinoic acid receptor (RAR) signaling pathway (AID 1159552; also: nearly all actives have a fitted effect of over 50% in size; also: potency is read from the fitted curve at half-maximal effect)
Method in brief: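 Cells of the C3RL4 line were seeded, incubated overnight, then dosed with compounds in DMSO followed immediately by retinol (1 uM final). Six hours later luciferase detection reagent went in; signal was measured after 30 min at RT.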

[11] = qHTS assay to identify small molecule antagonists of the vitamin D receptor (VDR) signaling pathway - cell viability counter screen (AID 743225); also: nearly all actives have a fitted effect of over 50% in size
Method in brief: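 Read-out: CellTiter-Glo luminescence measured 30 min after reagent addition at room temperature. Cells were VDR-bla HEK 293T exposed 16 h at 37C, 5% CO2, to compound with 3 nM final calcitriol agonist.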

[12] = qHTS assay to identify small molecule agonists of the retinoic acid receptor (RAR) signaling pathway (AID 1159553); also: potency is read from the fitted curve at half-maximal effect
Method in brief: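 C3RL4 RARE-luciferase cells were seeded at 1,000/well and grown overnight at 37 C, then exposed to compounds for 6 hr at 37 C, 5% CO2. Luciferase reagent was added and luminescence was read after 30 min at room temperature.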

[13] = qHTS assay to identify small molecule antagonists of the retinoid-related orphan receptor gamma (ROR-gamma) signaling pathway - cell viability counter screen (AID 1159520); also: nearly all actives have a fitted effect of over 50% in size; also: potency is read from the fitted curve at half-maximal effect
Method in brief: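 Cytotoxicity was read from cellular ATP (CellTiter-Glo luminescence) after 16 hr at 37 C with 1 uM doxycycline induction. The inducer was added 2 hr after compound transfer to Tet-on ROR gamma CHO cells.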

[14] = qHTS assay to identify small molecule antagonists of the estrogen related receptor (ERR) signaling pathway - cell viability counter screen (AID 1224818);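 also: series mostly up to about 46 µM; viability measured after 17.5 h of compound exposure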
Method in brief: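 ERR cells, 2,000 per well, compound added after 6 h and incubated 17.5 h at 37 C. Viability read by CellTiter-Fluor fluorescence after a further 30 min at 37 C.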

[15] = qHTS assay to identify small molecule antagonists of the estrogen related receptor (ERR) signaling pathway (AID 1224819)
Method in brief: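 ERR reporter cell line (NTP) plated at 2,000 cells/well, settled 6 h at 37C/5% CO2, then exposed to LOPAC compounds for 18 h at 37C. One-Glo luciferase luminescence read after 30 min at room temperature.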

[16] = qHTS assay to identify small molecule agonists of the estrogen related receptor (ERR) signaling pathway (AID 1224820)
Method in brief: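 Cells: ERR line from NTP, 2,000/well. Pre-incubation 6 h, 37 C/5% CO2. Compound (DMSO) pin transfer, 18 h 37 C. One-Glo, 30 min RT, luminescence.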

[17] = test system: estrogen-related receptor alpha (ERRalpha) with PGC-1alpha coactivator, human; assay: qHTS assay to identify small molecule antagonists of the estrogen related receptor signaling pathway with the pleiotropic PPARgamma coactivator (PGC) (AID 1224821; calls by dose curve)
Method in brief: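 Luminescent read-out (One-Glo, 30 min at room temperature) following 18 h treatment of PGC/ERR cells at 37 C with compounds delivered in DMSO. Cells had settled 6 h at 37 C/5% CO2 before dosing.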

[18] = qHTS assay to identify small molecule agonists of the estrogen related receptor signaling pathway with the pleiotropic PPARgamma coactivator (PGC) (AID 1224823)
Method in brief: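 Steps: plate PGC/ERR cells at 2,000 cells/well; incubate 6 h, 37 C/5% CO2; pin-transfer compounds (DMSO); incubate 18 h, 37 C; add One-Glo; 30 min RT; read luminescence.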

[19] = qHTS assay to identify small molecule agonists of the endoplasmic reticulum stress response signaling pathway (AID 1159516; active = well fitted activation curve with a large enough effect in the signal ratio in the repeat runs, not every such curve was filed as active; the % refers to the signal ratio)
Method in brief: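 CellSensor ESRE-bla HeLa cells, 1,500 per well, plated overnight, then exposed to compounds for 5 hr at 37 C. Beta-lactamase reporter read with LiveBLAzer B/G FRET substrate after 2 hr at room temperature, 405 nm excitation, 460 and 530 nm emission.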

[20] = biological target: Retinoic acid receptor RXR-alpha (Homo sapiens) (UniProt P19793); assay: qHTS assay to identify small molecule agonists of the RXR signaling pathway (AID 1159527; calls by dose curve; also: nearly all actives have a fitted effect of over 35% in size)
Method in brief: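 Read-out: beta-lactamase FRET ratio (405 nm excitation, 460 and 530 nm emission) after 2 hr substrate loading at room temperature. Cells were RXR-alpha-UAS-bla HEK 293T treated with compounds for 16 hr in 2% charcoal-stripped FBS medium.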

Chain of Retinoic acid receptor RXR-alpha (Homo sapiens) (P19793 whole entry, looked up): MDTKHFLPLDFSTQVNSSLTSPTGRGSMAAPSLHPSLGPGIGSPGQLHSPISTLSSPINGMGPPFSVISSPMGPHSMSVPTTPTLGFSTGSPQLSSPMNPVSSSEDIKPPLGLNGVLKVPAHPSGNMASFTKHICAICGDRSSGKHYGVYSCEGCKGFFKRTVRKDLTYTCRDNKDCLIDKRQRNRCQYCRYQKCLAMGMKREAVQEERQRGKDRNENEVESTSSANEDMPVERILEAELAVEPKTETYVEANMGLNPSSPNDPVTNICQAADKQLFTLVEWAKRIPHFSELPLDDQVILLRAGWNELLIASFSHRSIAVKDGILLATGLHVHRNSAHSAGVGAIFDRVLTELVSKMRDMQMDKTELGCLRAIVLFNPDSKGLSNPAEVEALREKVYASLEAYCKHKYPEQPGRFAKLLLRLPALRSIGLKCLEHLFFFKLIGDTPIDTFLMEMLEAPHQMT

Clc1cc(C(Cl)(Cl)Cl)cnc1Cl
Potency [1]: inactive | outcome [2]: inactive | Potency [3]: inactive | Potency [4]: 11 µM (active) | Potency [5]: inactive | Potency [6]: inactive | outcome [7]: inactive | Potency [8]: inactive | Potency [9]: inactive | Potency [10]: inactive

II
Potency [1]: inactive | Potency [11]: inactive | outcome [2]: inactive | Potency [3]: inactive | Potency [4]: inactive | Potency [8]: 6.92 µM (active) | Potency [10]: 68.6 µM (active) | Potency [12]: inactive

O=C(O)C(F)(F)C(F)(F)C(F)(F)C(F)(F)C(F)(F)C(F)(F)C(F)(F)C(F)(F)C(F)(F)F
Potency [11]: inactive | outcome [2]: inactive | Potency [3]: inactive | Potency [13]: inactive | Potency [5]: inactive | Potency [6]: inactive | Potency [9]: inactive | Potency [12]: inactive

O=S1(=O)OC(c2cc(Br)c(O)c(Br)c2)(c2cc(Br)c(O)c(Br)c2)c2ccccc21
outcome [2]: inactive | Potency [3]: 40 µM (active) | Potency [13]: 7.91 µM (active) | Potency [5]: 5.6 µM (active) | Potency [6]: inactive | outcome [7]: inactive | Potency [8]: inactive | Potency [9]: 19.9 µM (active) | Potency [10]: 25 µM (active)

NS(=O)(=O)C(F)(F)C(F)(F)C(F)(F)C(F)(F)C(F)(F)C(F)(F)C(F)(F)C(F)(F)F
Potency [1]: 49 µM (active) | outcome [2]: inactive | Potency [3]: inactive | Potency [13]: inactive | Potency [5]: 54.5 µM (active) | Potency [6]: inactive | outcome [7]: inactive | Potency [8]: inactive | Potency [9]: inactive | Potency [10]: inactive | Potency [12]: inactive

NCC(CC(=O)O)c1ccc(Cl)cc1 (stereo not given)
activity change, negative = cytotoxicity [1]: 15.2% [at 0.55 µM] | viability change, negative = cytotoxic [11]: 6.5% [at 0.628 µM] | activation [2]: 0.398% [at 0.628 µM] | activity, negative = cytotoxic [3]: 1.83% [at 0.628 µM] | activity, negative = cytotoxicity [13]: -1.2% [at 0.349 µM] | activity change, negative = inhibition [5]: 4.26% [at 0.35 µM] | viability change, negative = cytotoxic [6]: -1.57% [at 0.29 µM] | activation [7]: -1.64% [at 0.29 µM] | activity change, negative = cytotoxicity [8]: 15% [at 0.29 µM] | activity change, negative = cytotoxicity [9]: -0.97% [at 0.349 µM] | outcome [14]: inactive | outcome [15]: inactive | outcome [16]: inactive | Potency [17]: inactive | outcome [18]: inactive

CC(=O)C(C)(C)C
Potency [1]: inactive | outcome [2]: inactive | Potency [3]: inactive | Potency [13]: inactive | Potency [6]: inactive | outcome [7]: inactive | Potency [8]: inactive | Potency [9]: inactive | Potency [10]: inactive | Potency [12]: inactive

O=C=Nc1ccc(Cl)cc1
outcome [2]: inactive | outcome [19]: inactive | Potency [4]: inactive | Potency [13]: inactive | Potency [5]: inactive | Potency [6]: inactive | outcome [7]: inactive | Potency [9]: inactive | Potency [10]: inactive | Potency [12]: 24.3 µM (active)

C=CC(=O)OCCCCO
Potency [1]: inactive | outcome [2]: inactive | outcome [19]: inactive | Potency [4]: inactive | Potency [13]: inactive | Potency [6]: inactive | Potency [20]: inactive | Potency [8]: inactive

CCCC(=O)Cl
Potency [1]: inactive | Potency [11]: inactive | outcome [2]: inactive | Potency [3]: inactive | Potency [13]: inactive | Potency [6]: inactive | outcome [7]: inactive | Potency [8]: inactive | Potency [9]: inactive | Potency [10]: inactive | Potency [12]: inactive
